Measurements as given in paper PMC7862700, “An all-to-all approach to the identification of sequence-specific readers for epigenetic DNA modifications on cytosine”.

Columns and labels:
Assay in all cases: DAPPL (digital affinity profiling via proximity ligation, sequencing); 10 mM Tris-HCl pH 7.5, 50 mM NaCl, 1 mM DTT, 4% glycerol, room temperature, 30 min; GST-TFs on glutathione beads, 16-mer random dsDNA library, 0.1% formaldehyde crosslink after washing; high values mean tight binding
[1] = biological target: T1, FLI1 (Homo sapiens, UniProt Q01543 1-452); conditions: protein: recombinant; tags: N-terminal GST; dsDNA, one strand shown
T1 sequence: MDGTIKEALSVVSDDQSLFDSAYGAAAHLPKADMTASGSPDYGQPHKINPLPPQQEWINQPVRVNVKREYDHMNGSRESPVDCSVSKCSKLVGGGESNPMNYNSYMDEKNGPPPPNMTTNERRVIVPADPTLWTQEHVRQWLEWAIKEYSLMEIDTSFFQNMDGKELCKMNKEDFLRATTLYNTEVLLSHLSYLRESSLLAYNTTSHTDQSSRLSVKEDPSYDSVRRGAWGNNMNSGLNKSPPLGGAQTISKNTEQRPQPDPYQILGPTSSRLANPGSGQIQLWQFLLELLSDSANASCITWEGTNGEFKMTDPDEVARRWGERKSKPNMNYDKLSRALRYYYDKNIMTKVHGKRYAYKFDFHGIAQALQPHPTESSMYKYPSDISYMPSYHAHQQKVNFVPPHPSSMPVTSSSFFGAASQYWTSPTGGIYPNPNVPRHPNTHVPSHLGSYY
Method in brief: (§1)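 GST fusions of human transcription factors were expressed in yeast and captured with glutathione beads. Once given DNA barcodes and pooled alongside a tag-only sample, they were incubated for 30 min at room temperature with 200 nmole of a random double-stranded 16-mer DNA library in Tris/NaCl/DTT/glycerol buffer, then washed, crosslinked (0.1% formaldehyde), proximity-ligated, PCR-amplified and sequenced on an Illumina NextSeq500. The binding signal of each hexamer is its read frequency for a factor divided by its frequency for the tag-only sample.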

[2] = biological target: T2, ELK1 (Homo sapiens, UniProt P19419 1-428); conditions: protein: recombinant; tags: N-terminal GST; dsDNA, one strand shown
T2 sequence: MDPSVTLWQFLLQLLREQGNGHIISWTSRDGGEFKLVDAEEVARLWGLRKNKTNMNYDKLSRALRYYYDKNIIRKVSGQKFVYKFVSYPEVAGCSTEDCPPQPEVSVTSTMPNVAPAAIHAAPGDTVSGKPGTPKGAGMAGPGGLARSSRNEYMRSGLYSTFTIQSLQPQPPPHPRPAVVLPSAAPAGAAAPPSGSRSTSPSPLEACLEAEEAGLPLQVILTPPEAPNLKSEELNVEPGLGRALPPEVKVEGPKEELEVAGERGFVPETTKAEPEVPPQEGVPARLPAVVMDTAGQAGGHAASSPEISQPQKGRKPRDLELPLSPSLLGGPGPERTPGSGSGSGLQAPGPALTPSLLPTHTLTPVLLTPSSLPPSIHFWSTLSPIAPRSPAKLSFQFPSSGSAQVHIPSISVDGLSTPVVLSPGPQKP
Method in brief: as §1

[3] = biological target: T3, GABPA (Homo sapiens, UniProt Q06546 1-454); conditions: protein: recombinant; tags: N-terminal GST; dsDNA, one strand shown
T3 sequence: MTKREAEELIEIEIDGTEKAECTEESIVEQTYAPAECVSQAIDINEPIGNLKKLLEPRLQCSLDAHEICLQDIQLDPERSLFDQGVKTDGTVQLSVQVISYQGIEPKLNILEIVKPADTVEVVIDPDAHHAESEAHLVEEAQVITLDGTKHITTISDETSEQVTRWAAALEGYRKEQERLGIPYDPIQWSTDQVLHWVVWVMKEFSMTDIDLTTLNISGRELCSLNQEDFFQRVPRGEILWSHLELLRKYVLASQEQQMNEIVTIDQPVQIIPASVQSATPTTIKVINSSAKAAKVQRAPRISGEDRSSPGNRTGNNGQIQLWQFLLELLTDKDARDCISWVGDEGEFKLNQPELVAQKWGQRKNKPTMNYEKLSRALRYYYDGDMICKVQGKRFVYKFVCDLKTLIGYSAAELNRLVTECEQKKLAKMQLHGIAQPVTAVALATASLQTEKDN
Method in brief: as §1

[4] = biological target: T4, ERG (Homo sapiens, UniProt P11308 1-479); conditions: protein: recombinant; tags: N-terminal GST; dsDNA, one strand shown
T4 sequence: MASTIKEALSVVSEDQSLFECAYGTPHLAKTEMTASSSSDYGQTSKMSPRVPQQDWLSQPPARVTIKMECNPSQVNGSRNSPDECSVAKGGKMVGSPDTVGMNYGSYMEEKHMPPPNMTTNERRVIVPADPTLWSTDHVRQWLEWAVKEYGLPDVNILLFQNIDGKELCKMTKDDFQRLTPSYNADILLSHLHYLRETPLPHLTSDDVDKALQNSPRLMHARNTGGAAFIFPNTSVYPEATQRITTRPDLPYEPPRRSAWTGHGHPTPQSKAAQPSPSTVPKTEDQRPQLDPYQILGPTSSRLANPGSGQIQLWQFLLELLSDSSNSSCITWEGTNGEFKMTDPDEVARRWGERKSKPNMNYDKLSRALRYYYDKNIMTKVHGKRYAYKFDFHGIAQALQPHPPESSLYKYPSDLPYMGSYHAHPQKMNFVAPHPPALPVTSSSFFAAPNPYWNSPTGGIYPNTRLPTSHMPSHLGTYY
Method in brief: as §1

[5] = biological target: ELF1 (Homo sapiens, UniProt P32519 1-619); conditions: protein: recombinant; tags: N-terminal GST; dsDNA, one strand shown
Sequence of ELF1 (P32519 whole entry): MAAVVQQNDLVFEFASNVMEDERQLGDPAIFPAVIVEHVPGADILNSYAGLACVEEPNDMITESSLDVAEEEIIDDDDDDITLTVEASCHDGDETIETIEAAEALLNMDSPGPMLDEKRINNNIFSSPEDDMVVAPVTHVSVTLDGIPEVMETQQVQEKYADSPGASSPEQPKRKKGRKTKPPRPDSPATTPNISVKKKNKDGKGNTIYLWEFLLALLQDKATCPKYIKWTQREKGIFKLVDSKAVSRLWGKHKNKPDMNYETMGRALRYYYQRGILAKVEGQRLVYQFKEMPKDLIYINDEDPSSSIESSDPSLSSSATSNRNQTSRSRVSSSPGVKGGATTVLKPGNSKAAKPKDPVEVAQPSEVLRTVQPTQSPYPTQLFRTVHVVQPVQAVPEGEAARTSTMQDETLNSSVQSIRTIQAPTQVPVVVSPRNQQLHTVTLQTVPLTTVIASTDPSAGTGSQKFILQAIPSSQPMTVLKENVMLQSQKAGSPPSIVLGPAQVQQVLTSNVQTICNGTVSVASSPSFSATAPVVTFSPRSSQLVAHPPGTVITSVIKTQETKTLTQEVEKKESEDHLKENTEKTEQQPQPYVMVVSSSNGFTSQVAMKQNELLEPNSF
Method in brief: as §1

[6] = biological target: T5, EHF (Homo sapiens, UniProt Q9NZC4 1-300); conditions: protein: recombinant; tags: N-terminal GST; dsDNA, one strand shown
T5 sequence: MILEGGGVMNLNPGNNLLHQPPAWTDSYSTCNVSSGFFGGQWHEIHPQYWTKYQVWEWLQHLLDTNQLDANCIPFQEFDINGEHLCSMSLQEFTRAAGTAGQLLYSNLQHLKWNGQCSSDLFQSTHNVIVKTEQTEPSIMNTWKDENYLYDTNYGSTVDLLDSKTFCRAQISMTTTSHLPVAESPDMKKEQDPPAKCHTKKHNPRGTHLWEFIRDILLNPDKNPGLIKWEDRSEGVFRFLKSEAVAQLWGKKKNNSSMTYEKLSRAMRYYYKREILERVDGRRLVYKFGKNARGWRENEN
Method in brief: as §1

[7] = biological target: SPI1 (Homo sapiens, UniProt P17947 1-270); conditions: protein: recombinant; tags: N-terminal GST; dsDNA, one strand shown
Method in brief: as §1

[8] = biological target: SPIB (Homo sapiens, UniProt Q01892 1-262); conditions: protein: recombinant; tags: N-terminal GST; dsDNA, one strand shown
Sequence of SPIB (Q01892 whole entry): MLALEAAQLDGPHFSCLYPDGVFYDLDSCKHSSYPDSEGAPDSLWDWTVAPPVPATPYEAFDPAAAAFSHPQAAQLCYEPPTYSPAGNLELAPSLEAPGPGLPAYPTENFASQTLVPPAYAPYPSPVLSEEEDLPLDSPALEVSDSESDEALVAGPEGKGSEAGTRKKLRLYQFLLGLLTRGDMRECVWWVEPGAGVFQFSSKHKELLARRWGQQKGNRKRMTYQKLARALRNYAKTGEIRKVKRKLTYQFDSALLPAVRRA
Method in brief: as §1

[9] = biological target: T6, ELK3 (Homo sapiens, UniProt P41970 1-407); conditions: protein: recombinant; tags: N-terminal GST; dsDNA, one strand shown
T6 sequence: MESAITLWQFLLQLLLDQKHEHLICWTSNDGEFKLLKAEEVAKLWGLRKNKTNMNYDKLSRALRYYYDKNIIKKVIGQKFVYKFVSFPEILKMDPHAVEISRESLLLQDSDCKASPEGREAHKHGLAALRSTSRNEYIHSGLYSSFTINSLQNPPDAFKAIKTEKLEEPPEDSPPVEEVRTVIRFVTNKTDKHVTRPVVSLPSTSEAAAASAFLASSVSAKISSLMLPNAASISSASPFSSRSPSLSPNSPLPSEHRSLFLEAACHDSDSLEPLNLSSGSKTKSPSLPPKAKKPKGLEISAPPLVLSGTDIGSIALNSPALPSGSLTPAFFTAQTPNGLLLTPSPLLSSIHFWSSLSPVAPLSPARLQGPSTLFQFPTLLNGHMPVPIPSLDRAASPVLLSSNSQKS
Method in brief: as §1

[10] = biological target: T7, FEV (Homo sapiens, UniProt Q99581 1-238); conditions: protein: recombinant; tags: N-terminal GST; dsDNA, one strand shown
T7 sequence: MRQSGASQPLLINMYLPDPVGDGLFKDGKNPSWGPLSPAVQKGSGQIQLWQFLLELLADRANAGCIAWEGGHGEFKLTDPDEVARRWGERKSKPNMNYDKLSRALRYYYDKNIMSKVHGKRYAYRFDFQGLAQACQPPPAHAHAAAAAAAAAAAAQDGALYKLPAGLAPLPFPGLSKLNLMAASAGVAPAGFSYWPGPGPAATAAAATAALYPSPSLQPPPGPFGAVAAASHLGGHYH
Method in brief: as §1

[11] = biological target: ETV5 (Homo sapiens, UniProt P41161 1-510); conditions: protein: recombinant; tags: N-terminal GST; dsDNA, one strand shown
Sequence of ETV5 (P41161 whole entry): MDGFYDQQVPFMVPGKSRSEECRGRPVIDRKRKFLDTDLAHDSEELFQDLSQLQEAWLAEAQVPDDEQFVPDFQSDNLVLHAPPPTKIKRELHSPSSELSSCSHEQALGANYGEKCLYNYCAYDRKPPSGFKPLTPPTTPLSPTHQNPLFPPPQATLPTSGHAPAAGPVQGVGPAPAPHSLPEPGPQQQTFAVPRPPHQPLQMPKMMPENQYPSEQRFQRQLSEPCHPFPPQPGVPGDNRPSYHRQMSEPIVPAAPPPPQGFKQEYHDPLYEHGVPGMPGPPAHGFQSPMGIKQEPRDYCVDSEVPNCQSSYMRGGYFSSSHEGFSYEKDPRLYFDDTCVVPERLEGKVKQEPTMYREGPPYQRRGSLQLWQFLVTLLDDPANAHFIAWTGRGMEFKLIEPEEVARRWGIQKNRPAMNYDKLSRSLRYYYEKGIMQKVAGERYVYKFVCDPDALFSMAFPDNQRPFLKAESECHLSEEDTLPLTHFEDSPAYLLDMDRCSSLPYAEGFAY
Method in brief: as §1

[12] = biological target: HSF1 (Homo sapiens, UniProt Q00613 1-529); conditions: protein: recombinant; tags: N-terminal GST; chain copies: 3; dsDNA, one strand shown
Sequence of HSF1 (Q00613 whole entry): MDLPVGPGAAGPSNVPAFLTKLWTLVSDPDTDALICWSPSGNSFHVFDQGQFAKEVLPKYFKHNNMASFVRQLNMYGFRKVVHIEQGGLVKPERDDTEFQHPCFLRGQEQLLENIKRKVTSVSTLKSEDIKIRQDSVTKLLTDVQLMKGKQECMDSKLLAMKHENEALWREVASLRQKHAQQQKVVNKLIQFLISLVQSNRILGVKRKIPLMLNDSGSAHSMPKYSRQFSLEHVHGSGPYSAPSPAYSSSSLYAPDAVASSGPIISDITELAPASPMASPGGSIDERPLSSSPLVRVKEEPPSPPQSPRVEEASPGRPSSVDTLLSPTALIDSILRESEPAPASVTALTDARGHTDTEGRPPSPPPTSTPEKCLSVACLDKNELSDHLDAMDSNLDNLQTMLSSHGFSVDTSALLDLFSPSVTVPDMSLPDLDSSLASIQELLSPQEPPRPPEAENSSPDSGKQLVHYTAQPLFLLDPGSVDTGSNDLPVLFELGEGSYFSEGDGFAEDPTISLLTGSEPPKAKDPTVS
Method in brief: as §1

[13] = biological target: T8, SPIC (Homo sapiens, UniProt Q8N5J4 1-248); conditions: protein: recombinant; tags: N-terminal GST; dsDNA, one strand shown
T8 sequence: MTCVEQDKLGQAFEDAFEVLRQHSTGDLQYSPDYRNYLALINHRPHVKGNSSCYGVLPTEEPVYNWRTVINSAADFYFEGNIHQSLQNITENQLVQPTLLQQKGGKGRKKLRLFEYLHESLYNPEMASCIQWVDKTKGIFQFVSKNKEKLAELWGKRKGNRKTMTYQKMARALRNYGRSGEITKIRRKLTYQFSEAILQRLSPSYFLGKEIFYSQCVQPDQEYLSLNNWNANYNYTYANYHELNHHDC
Method in brief: as §1

[14] = biological target: ELF4 (Homo sapiens, UniProt Q99607 1-663); conditions: protein: recombinant; tags: N-terminal GST; dsDNA, one strand shown
Sequence of ELF4 (Q99607 whole entry): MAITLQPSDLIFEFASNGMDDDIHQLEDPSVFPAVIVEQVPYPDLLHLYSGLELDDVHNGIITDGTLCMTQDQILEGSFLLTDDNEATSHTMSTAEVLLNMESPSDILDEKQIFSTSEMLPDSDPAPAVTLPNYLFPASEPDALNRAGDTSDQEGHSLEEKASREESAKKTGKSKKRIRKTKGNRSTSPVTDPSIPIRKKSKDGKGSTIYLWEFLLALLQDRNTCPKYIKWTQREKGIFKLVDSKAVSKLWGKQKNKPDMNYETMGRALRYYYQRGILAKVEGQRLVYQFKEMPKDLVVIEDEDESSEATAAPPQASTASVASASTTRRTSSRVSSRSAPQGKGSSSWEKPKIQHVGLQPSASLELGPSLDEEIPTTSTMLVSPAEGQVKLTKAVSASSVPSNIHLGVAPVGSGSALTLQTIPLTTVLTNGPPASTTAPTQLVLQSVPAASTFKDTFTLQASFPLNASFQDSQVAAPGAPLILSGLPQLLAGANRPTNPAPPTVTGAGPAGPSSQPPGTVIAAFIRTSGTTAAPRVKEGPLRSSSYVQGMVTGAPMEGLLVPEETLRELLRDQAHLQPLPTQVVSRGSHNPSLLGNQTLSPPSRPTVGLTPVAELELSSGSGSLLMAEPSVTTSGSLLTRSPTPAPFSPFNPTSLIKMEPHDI
Method in brief: as §1

[15] = biological target: T9, ELK4 (Homo sapiens, UniProt P28324-2 1-405); conditions: protein: recombinant; tags: N-terminal GST; dsDNA, one strand shown
T9 sequence: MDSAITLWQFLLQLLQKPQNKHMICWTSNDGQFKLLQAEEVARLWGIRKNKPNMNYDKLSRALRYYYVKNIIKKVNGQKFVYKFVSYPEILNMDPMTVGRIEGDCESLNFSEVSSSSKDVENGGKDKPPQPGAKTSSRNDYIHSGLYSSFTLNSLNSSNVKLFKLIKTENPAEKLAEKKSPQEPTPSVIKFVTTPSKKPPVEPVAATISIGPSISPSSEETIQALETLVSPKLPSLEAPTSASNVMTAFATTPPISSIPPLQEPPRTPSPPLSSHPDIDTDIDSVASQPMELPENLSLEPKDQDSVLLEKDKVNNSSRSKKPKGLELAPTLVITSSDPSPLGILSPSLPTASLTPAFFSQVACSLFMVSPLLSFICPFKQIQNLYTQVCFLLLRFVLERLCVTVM
Method in brief: as §1

[16] = biological target: T10, ETV2 (Homo sapiens, UniProt O00321 1-342); conditions: protein: recombinant; tags: N-terminal GST; dsDNA, one strand shown
T10 sequence: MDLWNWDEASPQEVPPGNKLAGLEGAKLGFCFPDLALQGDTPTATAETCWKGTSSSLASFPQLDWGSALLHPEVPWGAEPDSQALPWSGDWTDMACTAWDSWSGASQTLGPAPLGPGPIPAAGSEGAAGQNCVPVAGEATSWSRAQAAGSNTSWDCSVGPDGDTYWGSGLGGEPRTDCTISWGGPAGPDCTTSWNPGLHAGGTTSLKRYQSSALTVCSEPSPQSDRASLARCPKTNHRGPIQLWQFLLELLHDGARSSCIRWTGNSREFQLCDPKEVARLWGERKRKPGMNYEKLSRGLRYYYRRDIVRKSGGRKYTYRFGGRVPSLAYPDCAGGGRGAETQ
Method in brief: as §1

[17] = biological target: T11, ELF3 (Homo sapiens, UniProt P78545 1-371); conditions: protein: recombinant; tags: N-terminal GST; dsDNA, one strand shown
T11 sequence: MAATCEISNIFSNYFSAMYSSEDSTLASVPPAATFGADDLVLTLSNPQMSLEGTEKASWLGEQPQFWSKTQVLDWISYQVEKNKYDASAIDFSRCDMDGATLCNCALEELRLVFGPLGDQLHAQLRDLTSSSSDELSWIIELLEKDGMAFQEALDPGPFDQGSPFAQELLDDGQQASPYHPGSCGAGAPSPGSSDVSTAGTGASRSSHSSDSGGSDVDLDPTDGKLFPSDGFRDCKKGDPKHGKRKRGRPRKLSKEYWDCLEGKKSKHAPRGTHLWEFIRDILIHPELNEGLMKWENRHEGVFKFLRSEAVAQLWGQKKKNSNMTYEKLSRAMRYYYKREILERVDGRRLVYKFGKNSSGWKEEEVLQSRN
Method in brief: as §1

[18] = biological target: CRX (Homo sapiens, UniProt O43186 1-299); conditions: protein: recombinant; tags: N-terminal GST; dsDNA, one strand shown
Sequence of CRX (O43186 whole entry): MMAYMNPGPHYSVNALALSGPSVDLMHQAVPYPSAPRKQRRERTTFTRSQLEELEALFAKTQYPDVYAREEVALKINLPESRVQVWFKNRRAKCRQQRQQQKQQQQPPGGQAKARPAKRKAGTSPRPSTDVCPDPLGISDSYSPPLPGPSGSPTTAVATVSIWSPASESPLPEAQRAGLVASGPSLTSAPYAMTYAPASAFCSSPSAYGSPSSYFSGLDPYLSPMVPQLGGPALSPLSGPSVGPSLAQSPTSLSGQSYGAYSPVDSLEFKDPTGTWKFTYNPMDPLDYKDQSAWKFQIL
Method in brief: as §1

[19] = biological target: ETV1 (Homo sapiens, UniProt P50549 1-477); conditions: protein: recombinant; tags: N-terminal GST; dsDNA, one strand shown
Sequence of ETV1 (P50549 whole entry): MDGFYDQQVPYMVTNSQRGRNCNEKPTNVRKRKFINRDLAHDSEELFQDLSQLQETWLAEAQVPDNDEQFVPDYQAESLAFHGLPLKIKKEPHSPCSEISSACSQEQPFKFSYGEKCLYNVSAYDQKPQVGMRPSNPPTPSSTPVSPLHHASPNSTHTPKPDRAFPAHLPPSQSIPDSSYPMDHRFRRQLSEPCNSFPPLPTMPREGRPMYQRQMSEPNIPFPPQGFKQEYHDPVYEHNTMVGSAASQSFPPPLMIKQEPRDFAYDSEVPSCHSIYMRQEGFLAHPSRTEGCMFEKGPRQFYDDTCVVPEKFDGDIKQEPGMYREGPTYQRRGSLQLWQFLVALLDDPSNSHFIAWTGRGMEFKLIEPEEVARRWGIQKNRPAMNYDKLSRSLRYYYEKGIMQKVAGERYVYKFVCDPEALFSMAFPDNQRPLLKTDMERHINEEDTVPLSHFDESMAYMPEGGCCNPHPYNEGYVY
Method in brief: as §1

With TAACTT the binding signal [1] was 1.41 fold enrichment (6-mer frequency, TF over GST control), the binding signal [2] was 1.39 fold enrichment (6-mer frequency, TF over GST control) and the binding signal [3] was 1.34 fold enrichment (6-mer frequency, TF over GST control). For the same sequence, the binding signal [4] was 1.34 fold enrichment (6-mer frequency, TF over GST control), the binding signal [5] was 1.46 fold enrichment (6-mer frequency, TF over GST control) and the binding signal [6] was 1.35 fold enrichment (6-mer frequency, TF over GST control). For the same sequence, the binding signal [7] was 1.62 fold enrichment (6-mer frequency, TF over GST control), the binding signal [8] was 1.43 fold enrichment (6-mer frequency, TF over GST control) and the binding signal [9] was 1.27 fold enrichment (6-mer frequency, TF over GST control). For the same sequence, the binding signal [10] was 1.51 fold enrichment (6-mer frequency, TF over GST control), the binding signal [11] was 1.45 fold enrichment (6-mer frequency, TF over GST control) and the binding signal [12] was 1.28 fold enrichment (6-mer frequency, TF over GST control). The binding signal [13] was 1.56 fold enrichment (6-mer frequency, TF over GST control), the binding signal [14] was 1.33 fold enrichment (6-mer frequency, TF over GST control) and the binding signal [15] was 1.32 fold enrichment (6-mer frequency, TF over GST control). The binding signal [16] was 1.59 fold enrichment (6-mer frequency, TF over GST control), the binding signal [17] was 1.35 fold enrichment (6-mer frequency, TF over GST control) and the binding signal [18] was 1.56 fold enrichment (6-mer frequency, TF over GST control). The binding signal [19] was 1.33 fold enrichment (6-mer frequency, TF over GST control).
